Sfp PPTase inh – blocks B. subtilis Sfp PPTase activity; Biochemical Sfp PPTase activity, qHTS; Potency, µM, for inactives: largest response in the series, negative = inhibition, hits mostly inhibitors; 310,000 tested, 3.5% active;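 further: the enzyme is Sfp with the accession as filed and its product quenches rhodamine fluorescence; potency means the concentration at half of the fitted maximal effect; 0% = enzyme reaction without inhibitor and -100% = no enzyme wells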
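Sfp 15 nM + cpd, 15 min RT; start w/ rhodamine-CoA 5 uM, BHQ-2-YbbR 12.5 uM (final); 50 mM Hepes pH 7.6, 10 mM MgCl2, 0.01% NP-40, 0.01% BSA; read 525/598 nm at 0 and 30 min.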
Tau fibril FP – blocks human tau fibril formation measured by polarization. P10636. K18 P301L tau heparin fibrillization, Alexa594 FP, 6 h. Potency, µM (series often up to 57.7 µM), inactives show top-dose activity, negative = inhibition, actives largely listed as inhibitors. 280,000 tested, 0.39% active. AID 1468; further: potency means the concentration at half of the fitted maximal effect; nearly all actives have a fitted effect of over 55% in size
Target sequence (P10636 561-689 P618L limits assumed): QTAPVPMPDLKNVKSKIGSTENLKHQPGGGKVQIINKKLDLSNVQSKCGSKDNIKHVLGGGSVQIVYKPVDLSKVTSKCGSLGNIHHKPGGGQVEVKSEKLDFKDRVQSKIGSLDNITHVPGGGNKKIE
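Human K18 P301L fragment (15 uM unlabeled plus 0.24 uM Alexa 594-labeled) in 100 mM sodium acetate pH 7 with compound, aggregation induced by 20 uM heparin for 6 hr at 37 C. ThT (30 uM) added for 1 hr, then Alexa 594 FP read.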
Tau fluor cs – counter-screen for tau fibril formation inhibitors. tau K18 P301L Alexa594 fluorescence, heparin fibrillization. Potency, µM (series often up to 57.7 µM), inactives show at the highest dose activity change, negative = decrease. 280,000 tested, 0.93% active. AID 1463; further: potency means the concentration at half of the fitted maximal effect; nearly all actives have a fitted effect of over 55% in size
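Human K18 P301L tau (15 uM unlabeled plus 0.24 uM Alexa 594-labeled, final) in 100 mM sodium acetate pH 7 was mixed with compound and 20 uM heparin and incubated 6 hr at 37 C.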
Tau fibril ThT – inhibitors of human tau fibril formation, thioflavin T binding; AID 1460; Potency, µM (series often up to 57.4 µM), for inactives: at the top dose activity, negative = inhibition, usual class: inhibitors; 270,000 tested, 2.1% active; recombinant tau K18 P301L, heparin-induced fibrillization, ThT fluorescence; further: potency means the concentration at half of the fitted maximal effect; nearly all actives have a fitted effect of over 55% in size
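Fibril formation assay: tau K18 P301L at 15 uM with trace Alexa 594 label, heparin inducer 20 uM, pH 7 sodium acetate buffer, 37 C for 6 hr; endpoint ThT signal.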
Coupling enz – inhibits coupling enzyme system, counter-screen for aldolase hits. 290,000 tested, 0.67% active. activity change, negative = inhibition, % at 58.2 µM, hits read low. coupling enzyme system counterscreen, AmpLite Red fluorescence; in the data active means activity change below about -30%
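Counterscreen of the coupled detection system alone, without aldolase: glyceraldehyde-3-phosphate coupling enzymes plus AmpLite Red readout. Compounds at 57.5 uM final, 10 min RT preincubation, 20 min RT reaction, fluorescence 525/598 nm.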
Numbers without * were called inactive; ? = inconclusive; . = no result given; ! = not confirmed by another sample; [ ] = another dose, or the depositor's remark. Most compounds without a hit are left out; they make up all but 5.2% or so of the library. Unless noted, the call rests on the fitted dose curve; in most records, active means well fitted curve in the direction sought with a large enough effect; inconclusive means small, poorly fitted or top-dose-only effect, or another doubt; inactive means no such curve, though single readings can be large; an effect the other way counts as inactive or inconclusive. Unless noted, on the % scale 0 is the no-effect control and ±100 the full control effect.

SMILES	Sfp PPTase inh	Tau fibril FP	Tau fluor cs	Tau fibril ThT	Coupling enz
COc1cc(OC)c2c(C)c(CC(=O)NCc3ccccc3OC)c(=O)oc2c1	.	-1.5%	-14.6%	-4.7%	.
COc1ccccc1N1CCN(C(=O)c2cc3c(=O)n(Cc4ccco4)ccc3nc2C)CC1	.	0.1%	-5.3%	-10.8%	.
Cc1c(CNCCCc2ccccc2)c(C(=O)O)c(C)n1Cc1ccc(Cl)cc1	.	5.1%	-4.3%	-7.8%	.
O=C1CC(c2ccc(Cl)cc2)CC(=O)C1CS(=O)(=O)c1ccccc1 (centres undefined)	-94.3%	3.9%	-13.9%	?	13.9
CNCC(=O)NC(CCCN=C(N)N)C(=O)NC(C(=O)NC(Cc1ccc(O)cc1)C(=O)NC(C(=O)NC(Cc1cnc[nH]1)C(=O)N1CCCC1C(=O)NC(C)C(=O)O)C(C)C)C(C)C (centres undefined)	5.6%	.	.	.	.
CCOC(=O)C1=C(C)N=c2s/c(=C3\C(=O)Nc4ccccc43)c(=O)n2C1c1ccc2c(c1)OCO2 (centres undefined)	3.1%	?	?	17.8µM*	0.7
CCCSc1cc(NCCOC(=O)CCC)c([N+](=O)[O-])c2nonc12	-17.6%	9.1%	?	?	-2.8
Cc1cc2nc(-c3ccccc3)cc(=O)n2[nH]1	-22.3%	5.5%	-6.2%	-5.8%	-1.6
COc1ccc(C(=O)/C=C/c2ccc(N3CCCCC3)c([N+](=O)[O-])c2)cc1	15.1%	11.6%	?	7.94µM*	-2.1
COC(=O)c1cccc(NC(=O)CN2CCN(Cc3ccccc3)CC2)c1	16.9%	7.6%	-4.1%	-5.5%	-0.2
Oc1ccc(N=Cc2ccc(-c3cccs3)s2)cc1	31.6µM*	14.1µM*	?	7.94µM*	-50.6*
COCCNCC(=O)Nc1nc(C)cs1	44.7µM*	-4.7%	-4.3%	-12.8%	0.9
COc1ccc(C(=O)Nc2ccc(N3CCCC3)cc2)cc1	79.4µM*	6.6%	15.8µM*[quencher]	7.94µM*	-0.5
COc1cccc2c1C(=O)c1c(O)c3c(c(O)c1C2=O)C[C@@](O)(C(=O)CO)C[C@@H]3OC1C[C@@H](N)[C@H](O)[C@H](C)O1 (some centres undefined)	?	25.1µM*	8.6%	5.01µM*	-23.4
COc1ccc(N/N=C(/C)c2cnnc(-c3ccccc3)n2)cc1	-22.5%	10.7%	?	2.82µM*	1.2
COc1cccc(Cn2c(=O)c(-c3cn(C)c4ccccc34)nc3cnc(N4CCNCC4)nc32)c1	?	.	.	.	0.6
Cc1cc(C)c2c(N)c(C(=O)C(C)(C)C)sc2n1	15.0%	2.4%	1.9%	3.9%	1.0
CCOC(=O)CC1C(=O)NCCN1C(=S)NC(=O)c1ccccc1OC (centres undefined)	-20.0%	.	.	.	.
O=C(COc1ccc([N+](=O)[O-])cc1)NNC(=S)NC(=O)c1ccc(Br)cc1	44.7µM*	-7.8%	-7.3%	?	10.2
CCn1c2ccccc2c2cc(CN3CCN(Cc4cc(OC)ccc4O)CC3)ccc21	50.1µM*	15.2%	?	-13.2%	-1.1
c1coc(CSc2ncnc3c2oc2ccccc23)c1	56.2µM*	-1.4%	-12.4%	-13.9%	0.7
O=C(O)c1ccc(S(=O)(=O)/N=C2\C=C(Nc3ccccc3F)C(=O)c3ccccc32)cc1	?	.	.	.	-45.4*
CCCCn1cc(S(=O)(=O)c2ccc(C)c(C)c2)c(=O)c2cc(F)c(N(CC)CC)cc21	.	0.0%	-8.9%	-14.4%	.
COc1ccc(N=Nc2c(N)n[nH]c2N)cc1	-1.1%	0.7%	-28.6%	14.1µM*	2.3
COC(=O)c1c(NC(=O)c2ccco2)sc2c1CCC2	-3.8%	-4.9%	-13.9%	?	0.5
SMILES	Sfp PPTase inh	Tau fibril FP	Tau fluor cs	Tau fibril ThT	Coupling enz
C#CCN1C(=O)S/C(=C\c2ccc(-c3ccc(C(=O)O)cc3C)o2)C1=O	-29.8%	.	.	.	0.0
O=C(CSc1ccccn1)N1CCN(c2ccccc2)CC1	-17.5%	7.1%	-2.8%	0.8%	1.2
CCOc1ccc(C(=S)N2CCN(C)CC2)cc1	14.1µM*	3.4%	-4.5%	-1.7%	0.2
CN1CCN(c2ncc3nc(-c4ccc(Cl)cc4)c(=O)n(Cc4cccs4)c3n2)CC1	-12.4%	.	.	.	2.3
CCC(=O)N1CCN(c2ccc(NC(=O)c3ccc(N4CCCC4)c([N+](=O)[O-])c3)cc2)CC1	-2.1%	-9.0%	-15.8%	0.631µM*	2.1
O=C1OC2(CCCCC2)OC(=O)C1=CNc1ccc2c(c1)OCO2	1.5%	1.5%	-10.8%	0.8%	-9.9
CCOc1ccccc1-c1nnc2n1N=C(c1ccc(OC)c(OC)c1)CS2	-25.2%	.	.	.	2.4
Cc1ccc2nc3cc([N+](=O)[O-])cc([N+](=O)[O-])c3cc2c1	9.7%	?	?	3.16µM*	-6.1
Cc1ccc(-n2c(=O)c3sccc3n(CC(=O)NCc3ccco3)c2=O)cc1	-5.0%	12.3%	1.8%	-8.6%	1.9
O=C(Nc1cccc(C(F)(F)F)c1)c1cccnc1	6.2%	-3.1%	-5.4%	-0.2%	0.0
Cc1ccc(C(=O)OCC(=O)NCc2ccco2)s1	44.7µM*	4.1%	2.4%	-4.8%	-3.2
Cc1cc2nc3c(=O)[nH]c(=O)nc-3n(CC(O)C(O)C(O)CO)c2cc1C (centres undefined)	14.9%	1.7%	-1.4%	?	-33.4*!
O=C(CNc1cccc2ccccc12)N/N=C/c1ccc[nH]1	8.7%	19.2%	-26.0%	?	1.4
O=C(NCc1n[nH]c(=S)n1-c1cccc(Cl)c1)c1cccs1	11.6%	-7.8%	-12.2%	-8.6%	5.0
COC(=O)CCCC1=CC2=CC(=O)C(C)(OC(=O)c3cccs3)C(=O)C2=CN1c1ccc(OC)cc1 (centres undefined)	-2.8%	?	-10.5%[11.6 µM]	10µM*	-19.3
Cc1noc(C)c1-c1ccc2ncnc(N(C)C)c2c1	-0.8%	.	.	.	-0.6
CCOC(=O)C1=C(N)Oc2c(c(=O)[nH]c3ccccc23)C1c1ccccc1 (centres undefined)	20µM*	-3.1%	3.4%	8.3%	-10.9
CO[C@H]1COC(=O)C/C=C\[C@H](C)[C@@H](NS(=O)(=O)c2ccc(C)cc2)COC(=O)CCC[C@@H]1C	5.3%	-0.1%[11.6 µM]	-5.9%[11.6 µM]	1.4%[11.5 µM]	3.7
COC(=O)C1=C(C(=O)OC)SC2(S1)C(C(=O)OC)=C(C(=O)OC)SC1=C2c2cc(C)cc(C)c2NC1(C)C	8.8%	?	?	14.1µM*	-2.2
O=C(N/N=C/c1cn(-c2cccs2)nc1-c1ccccc1)c1ccccc1Cl	4.9%	?	?	-9.2%	0.4
CCN(CC)c1ccc(/C=N/Nc2nc3ccccc3[nH]2)cc1	-8.3%	?	7.94µM*[quencher]	3.16µM*	-1.5
Cc1[nH]c2ccccc2c1/C=N/NC(=O)c1cccc(S(=O)(=O)Nc2cccc(C(F)(F)F)c2)c1	22.2%	?	8.91µM*[quencher]	?	-19.9
Cc1ccccc1NC(=O)c1cccc2c(=O)c3c([nH]c12)CCCC3	.	?	-17.0%	-1.5%	.
CCOc1ccc(N=C(NN)c2ccc3ccccc3n2)cc1	14.1µM*	-10.9%	?	10µM*	-11.0

From PubChem BioAssay
